Only some compounds are listed: those with a hit (about 18% of all), similar ones and a draw of the others.
LDHA block: qHTS assay for inhibitors of human lactate dehydrogenase | actives 0.15% (n = 480,000) | purified LDHA, NADH/diaphorase-resazurin fluorescence; active compounds read low | activity change, % (values are at about 110 or 230 µM) | L-lactate dehydrogenase A chain (Homo sapiens), P00338; in the data active = activity change below about -30%; inconclusive = mostly about -25% to -30%
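LDH5 2 nM; NADH 0.06 mM, pyruvate 0.2 mM; 200 mM Tris pH 7.4, EDTA, Tween-20; 5 min RT. Detection: diaphorase 0.133 mg/mL + resazurin 37 µM, fluorescence ex540/em590 at 0 and 20 min; normalized to enzyme-free and DMSO wells.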
RORgamma inh: qHTS for inhibitors of ROR gamma transcriptional activity; Potency, µM (titrated, usually from 53.6 µM), hits mostly inhibitors; actives 5.4% (n = 310,000); Nuclear receptor ROR-gamma (Mus musculus), P51450; Drosophila S2 Gal4-RORgamma UAS-luciferase reporter, 20 h; note: nearly all actives have a fitted effect of over 60% in size
Target sequence (P51450 whole entry, looked up, the tested form may be a part): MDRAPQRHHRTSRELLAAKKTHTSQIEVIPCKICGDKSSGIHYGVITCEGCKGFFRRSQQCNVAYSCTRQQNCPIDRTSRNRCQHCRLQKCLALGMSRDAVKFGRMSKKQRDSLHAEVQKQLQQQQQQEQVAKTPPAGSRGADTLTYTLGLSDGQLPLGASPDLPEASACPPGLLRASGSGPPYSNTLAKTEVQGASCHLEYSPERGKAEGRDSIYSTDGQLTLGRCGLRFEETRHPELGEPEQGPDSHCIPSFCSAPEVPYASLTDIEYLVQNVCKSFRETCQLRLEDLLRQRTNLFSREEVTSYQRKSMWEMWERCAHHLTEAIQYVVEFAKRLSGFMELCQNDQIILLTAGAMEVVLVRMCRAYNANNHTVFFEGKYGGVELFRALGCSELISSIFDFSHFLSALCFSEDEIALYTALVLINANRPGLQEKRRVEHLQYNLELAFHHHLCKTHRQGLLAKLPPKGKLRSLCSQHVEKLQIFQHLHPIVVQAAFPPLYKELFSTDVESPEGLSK
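Stable Schneider cell line, Gal4 DNA-binding domain fused to ROR gamma, UAS-luciferase. Cmpd 1 hr RT → CuSO4 700 uM final → 20 hr RT → luciferase reagent 10 min → luminescence.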
VP16 counter: VP16 counterscreen qHTS for inhibitors of ROR gamma transcriptional activity; Drosophila S2 Gal4-VP16 UAS-luciferase, luminescence, 20 h; Potency, µM (series often up to 53.6 µM), usual class: inhibitors; actives 3.5% (n = 310,000);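 note: Gal4-VP16 expression switched on by copper sulfate through the metallothionein promoter; nearly all actives have a fitted effect of over 50% in size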
IL-1B inflam inh: qHTS for Inhibitors of Inflammasome Signaling: IL-1-beta AlphaLISA Primary Screen | activity change, % at 57.5 µM | actives 4.7% (n = 360,000) | THP-1 LPS/ATP IL-1B secretion, AlphaLISA, 16 h; active compounds read low; in the data active = activity change below about -50%; inconclusive = mostly about -30% to -49%
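Secreted IL-1B measured by AlphaLISA bead assay after 16 h compound exposure of THP-1 cells; compounds (final up to 57.5 uM) added 1 h before LPS (250 ng/mL) and ATP (1.25 mM) stimulation; lower signal means less secretion.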
TDP1 cell noCPT: qHTS for Inhibitors of human tyrosyl-DNA phosphodiesterase 1 (TDP1): qHTS in cells in absence of CPT; DT40 Tdp1-/- hTDP1 cells, no CPT, ATP luminescence, 48 h; Potency, µM (highest dose often 46.2 µM), most hits filed as inhibitors; actives 15% (n = 420,000); AID 686978, 2013; note: nearly all actives have a fitted effect of over 55% in size
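A cellular qHTS used chicken DT40 cells lacking endogenous Tdp1 but carrying stably transfected human TDP1. Compounds were applied without camptothecin, and cell growth kinetics were judged by ATP-dependent luminescence after ≥48 hr.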
TDP1 cell CPT: qHTS for Inhibitors of human tyrosyl-DNA phosphodiesterase 1 (TDP1): qHTS in cells in presence of CPT; chicken DT40 Tdp1-/-;hTDP1 cells + 20 nM CPT, ATP luminescence, 48 h; Potency, µM (series often up to 46.2 µM), hits mostly inhibitors; actives 12% (n = 420,000); note: nearly all actives have a fitted effect of over 55% in size
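Chicken DT40 Tdp1-/- cells complemented with human TDP1, 400 cells/well, exposed to compounds plus 20 nM camptothecin for at least 48 h at 37 C; viability read as ATP content by CellTiter-Glo luminescence.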
A number is an active result; n = inactive; u = inconclusive; x = not tested or not shown; [ ] = remark or other dose. Unless noted, calls come from the whole dose curve; as a rule, active = well fitted curve in the direction sought with a large enough effect; inconclusive = small, poorly fitted or top-dose-only effect, or another doubt; inactive = no such curve, though single readings can be large; an effect the other way counts as inactive or inconclusive.

SMILES	LDHA block	RORgamma inh	VP16 counter	IL-1B inflam inh	TDP1 cell noCPT	TDP1 cell CPT
c1ccc(N2CCN(Cc3cccn3-c3nnc(N4CCN(C5CCCCC5)CC4)s3)CC2)cc1	n	x	x	x	n	n
CC(NC(=S)NNC=O)c1ccccc1 (stereo not drawn)	n	x	x	x	x	x
CC[C@H](C)[C@@H]1NC(=O)[C@H]([C@@H](C)CC)NC(=O)[C@@H](CC(C)C)NC(=O)[C@H](Cc2ccccc2)NC(=O)[C@H](Cc2ccccc2)NC(=O)[C@@H]2CCCN2C(=O)[C@@H]2CCCN2C(=O)[C@H](C(C)C)NC(=O)[C@H](CC(C)C)NC1=O	n	x	x	n	8.2µM	6.5µM
COc1ccc(/C=N/N=C2/NC(=O)C(CC(=O)O)S2)cc1OCc1ccc(Cl)cc1Cl (stereo not drawn)	-45.5	u	n	n	n	n
CCOc1ccc(-c2nnc(-c3ccco3)o2)cc1OCC	n	n	u	u	u	u
CCOc1ccc2ncc(S(=O)(=O)c3ccccc3)c(N3CCN(c4ccccc4)CC3)c2c1	n	x	x	n	u	14.6µM
C=CCNc1nc(NCC)nc(N2CCOCC2)n1	n	2µM	n	n	n	n
CC(=O)N(Cc1ccc(C(C)C)cc1)C1CC1	n	x	x	x	x	x
Cc1cc(C(F)(F)F)nn1CCc1nnc(Nc2ccn(Cc3ccccc3Cl)n2)s1	n	x	x	x	x	x
CCOC(=O)C(N)CO (stereo not drawn)	n	x	x	x	x	x
CC(C)NC(=O)C1(C)Cc2c(-c3cccc(C(F)(F)F)c3)ccnc2O1 (stereo not drawn)	n	x	x	n	12µM	18µM
Cc1cc(NC(=O)c2ccc3c(c2)C(=O)N(c2cccc(C)c2C)C3=O)no1	n	u	18µM	n	n	n
CCN(CC)CCCC(C)NC(=O)c1c(NC(=O)c2ccccc2)sc2c1CCCC2 (stereo not drawn)	n	n	n	x	u	18µM
CCN(CC(=O)Nc1cc(C)c(Cl)cc1OC)CC(=O)NC1CCS(=O)(=O)C1 (stereo not drawn)	n	n	n	n	n	n
Cc1ccc(Nc2nc(-c3ccc(S(=O)(=O)N4CCCC4)cc3)cs2)cc1C	n	n	n	u	21µM	u
COc1ccc(C(=O)NCCSc2ccccc2)cc1	n	11µM	u	n	n	n
CN(C)c1cccc(C(=O)OCC(=O)N2c3ccccc3Sc3ccccc32)c1	n	x	x	x	x	x
CCOC(=O)C1CCCN(S(=O)(=O)c2ccc3c(c2)CCCN3C(C)=O)C1 (stereo not drawn)	n	x	x	x	18.4µM	u
COc1ccc(Nc2nc(N3CCCC3)c3cnn(C)c3n2)c(OC)c1	n	x	x	x	x	x
CCOCCOC(=O)COc1ccc2c(=O)c(Oc3cc(C)ccc3C)coc2c1	n	x	x	x	x	x
CCOC(=O)c1cc(-c2ccccc2)n(-c2cccc(C(=O)N(C)c3ccc(C)cc3)c2)c1C	n	x	x	x	8.2µM	n
O=C(c1ccccc1)c1ccccc1NC(=O)c1cc2ccccc2oc1=O	n	x	x	x	x	x
CCOC(=O)c1c(NC(C)=O)sc2c(OCCN(CC)CC)c(Br)ccc12	n	n	n	n	u	u
Cc1ccc(/C=C2/SC(=S)N(CCCC(=O)Nc3cc([N+](=O)[O-])ccc3O)C2=O)cc1	n	7.9µM	u	n	n	n
O=Cc1c[nH]c2cc(Br)ccc12	n	x	x	x	x	x
SMILES	LDHA block	RORgamma inh	VP16 counter	IL-1B inflam inh	TDP1 cell noCPT	TDP1 cell CPT
CCCCNC(=S)NCc1ccc2c(c1)cc(C)n2C	n	11µM	u	n	u	u
COc1ccccc1CNC(=O)CN1CCC(c2nc3cc(Cl)ccc3s2)CC1	n	x	x	x	x	x
CN(C)c1ccc(/C=C/c2cc3ccccc3cn2)cc1	x	x	x	x	0.447µM	0.447µM
Cc1cc(C)nc(N=Nc2c(O)n(Cc3ccc(Cl)cc3)c3ccccc23)n1	n	5.6µM	3.5µM	n	18µM	u
CCCCCCCN1C2=NCCN2c2ccccc21	n	u	n	-55	18µM	12µM
CC(Oc1ccc2c3c(c(=O)oc2c1)CCCC3)C(=O)NCCN1CCOCC1 (stereo not drawn)	n	n	n	n	n	n
C=CCn1c(-c2cccnc2Cl)nc2ccccc21	n	n	n	n	n	n
O=C(N/N=C/c1ccc(Br)s1)c1ccc([N+](=O)[O-])cc1	u	0.447µM	0.631µM	n	2.59µM	u
O=C1C=C(O)c2ccccc2C1=O	x	n	n	x	n[9.04 µM]	u
COc1ccc(C2Nc3ccccc3C(=O)N2c2ccccc2)cc1CSc1ccccn1 (stereo not drawn)	n	n	n	n	u	u
Cc1ccc(Nc2c(-c3ccccn3)nc3cccc(C)n23)cc1	n	4.47µM	u	u	2.06µM	2.59µM
CC1CCCN(C2CCN(Cc3ccc(Cl)cc3)CC2)C1 (stereo not drawn)	n	x	x	x	x	x
C=CCNC(=O)C(=O)c1c(-c2ccccc2)[nH]c2ccccc12	n	n	n	n	n	n
CC1(C)CC(=O)C/C(=N\NC(=S)NCc2ccccc2)C1	n	14µM	u	n	n	n
CC(C)NC(=O)CCC(=O)c1ccc2c(c1)CCC2	n	x	x	x	x	x
c1ccc(-c2nc(NCc3ccco3)c3ccccc3n2)nc1	n	1.3µM	2.8µM	n	2.6µM	2.6µM
CCc1cc(-c2n[nH]c(=S)n2-c2ccccc2C)cs1	n	4µM	5.6µM	n	n	n
O=C(c1ccc(Cl)cc1Cl)N(CCS(=O)(=O)N1CCCC1)Cc1cccnc1	n	x	x	x	x	x
Cc1ccc(/C=C2\SC(=S)N(CCCC(=O)Nc3ccccn3)C2=O)cc1	n	0.447µM	1.58µM	n	u	u
Cc1cnn(C(=S)NCc2ccco2)c1	n	n	u	n	u	18µM
COc1ccc(NC(=O)C2CCCN(c3nnc(C)c4c(C)n(-c5ccccc5)nc34)C2)cc1Cl (stereo not drawn)	n	x	x	x	16µM	10µM
O=C(Nc1ccc(N2CCN(C(=O)c3ccco3)CC2)cc1)c1ccc(Br)cc1	n	n	n	n	u	n
O=C(/C=C/c1cccs1)c1ccc2ccccc2c1	n	x	x	x	x	x
CCOc1cc(/C=C2\CN(CC)C/C(=C\c3ccc(O)c(OCC)c3)C2=O)ccc1O	n	u	u	-104	4.1µM	5.2µM
O=C1CCCc2c1cc(C(=O)NC1CCCCCC1)c(=O)n2-c1ccc(C(F)(F)F)cc1	n	x	x	x	x	x
CC(=O)NCC(=O)OCC(=O)c1ccc(C)c(C)c1	n	n	n	n	n	n
CC1=CC(=O)N(c2cccc3c(N4C(=O)C=C(C)C4=O)cccc23)C1=O	n	x	x	-81	2.9µM	1.8µM
COc1cc(-c2cc(C(=O)Nc3ccc(N4CCOCC4)cc3)c3ccccc3n2)cc(OC)c1OC	n	n	n	n	1.8µM	2.6µM

Screening data: PubChem, National Center for Advancing Translational Sciences (NCATS)
